Data reported in PubChem BioAssay (NCI).
Compounds without any hit were thinned out: in the full panel of roughly 83,000, 20% have a hit.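 96-well plates, one dose, 48 hours. Percent growth reported; active if below 10.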 Values without a mark were called inactive. Activity calls are given as the source filed them.

What follows are compounds tested on SK-MEL-5 melanoma (assay: NCI-60 one-dose screen, 48 h (100 = growth as untreated, 0 = no growth, -100 = all killed)). Conditions: 10 µM unless noted.

| SMILES | growth |
| --- | --- |
| COC(=O)c1oc2c(C(=O)/C=C/c3ccc(OC)cc3)c(OCCN3CCOCC3)ccc2c1C | -100% (active) |
| CN(C)c1ccc(/C=N/n2c(-c3cc(F)c(Cl)cc3Cl)nn(CN3CCOCC3)c2=S)cc1 | 92.3% |
| CS(=O)(=O)OCC(COS(C)(=O)=O)C(c1ccccc1)c1ccccc1 | 107% |
| Nc1ncnc2c1c(C(F)(F)F)cn2[C@@H]1O[C@H](CO)[C@@H](O)[C@H]1O | -32.1% (active) |
| Cc1nccc2c3ccc(OCc4cn(Cc5ccc(Br)cc5)nn4)cc3n(CCCc3ccccc3)c12 | 81.1% |
| [2H]c1nc(Nc2ncc(F)c(-c3cc(F)c4nc(C)n(C(C)C)c4c3)n2)c([2H])c([2H])c1CN1CCN(CC)CC1 | 27.5% |
| COc1cc(/C=C2/Oc3cc4occc4c(OC)c3C2=O)ccc1OCC(=O)Nc1ccncc1 | 100% |
| COc1ccc2c(c1)OC(N)=C(C#N)C2c1ccc(F)cc1 (stereo unspecified) | 22.6% |
| CCCCCCCCCCCCCCCCNc1ccccc1 | 104% |
| O=C(Nc1ccc(-n2ccc3c(NC(=O)c4ccccc4)ncnc32)cc1)c1cccc(C(F)(F)F)c1 | 33.1% |
| COc1ccc(/C(Cl)=N/N=C(\Cl)c2cc(OC)c(OC)c(OC)c2)cc1OC(C)=O | 94.8% |
| O=C1C(Cl)=C(Nc2ccccc2)C(=O)C(Cl)=C1Nc1ccccc1 | 112% |
| O=C(Nc1ccc(-n2cc(-c3ccncc3)c(-c3ccc(O)c(Cl)c3)n2)cc1)c1cc(C(F)(F)F)cc(C(F)(F)F)c1 | 60% |
| CCn1c(C)nc([N+](=O)[O-])c1Sc1nc(N)nc2nc[nH]c12 | 59.2% |
| Cc1cn(C2CC(N=[N+]=[N-])C(COP(=O)(O)OP(=O)(O)OP(=O)(O)O)O2)c(=O)[nH]c1=O (stereo unspecified) | 106% |
| COc1cc(/C=C\c2cc(/C=C\c3ccc(O)c(OC)c3)n(C(=O)CNc3ccccc3OC)n2)ccc1O | 44.8% |
| COc1ccc(Cl)cc1NC(=O)c1cc2c([nH]1)-c1nc(NC(=O)C(C)C)sc1CC2 | 77.6% |
| O=C(/C=C/c1ccco1)c1cccc(Nc2nc(Nc3ccccc3)nc(Nc3ccccc3)n2)c1 | 81.2% |
| O=C(Nc1ccc(-n2ccc3c(NC(=O)c4ccccc4)ncnc32)cc1)Nc1ccc(Cl)c(C(F)(F)F)c1 | 8.12% (active) |

| SMILES | growth |
| --- | --- |
| CN(C)CCCOc1c(Br)cc(/C=C/C(=O)N(C)CCc2cc(Br)c(OCCCN(C)C)c(Br)c2)cc1Br | 64.4% |
| C=C(C)[C@@H]1C/C=C(\COC(=O)[C@H](OC(C)=O)C(NC(=O)c2ccccc2)c2ccccc2)CC[C@H]2O[C@]2(C)CC/C=C(\C)CC1 (stereo partly specified) | 71.4% [5 µM] |
| COc1ccc(Cl)cc1NC(=O)c1cc2c([nH]1)-c1nc(NC(=O)C(C)(C)C)sc1CC2 | 55.5% |
| CC1CCC(C(C)C)C(NN)C1 (stereo unspecified) | 102% |
| Cl[C@@H]1CCO[C@H](c2cc3ccccc3c3ccccc23)C1 | 93% |
| C[C@]12CC[C@@H]3c4ccc(O)c(N)c4CC[C@H]3[C@@H]1CC[C@@H]2O | 99.5% |
| COc1ccc(/C=C/C(=O)c2ccc(-n3cc(CN4CCN(c5cc6c(cc5F)c(=O)c(C(=O)O)cn6C5CC5)CC4)nn3)cc2)cc1OC | 50.9% |
| COc1ccc(-c2nn(-c3ccc(NC(=O)c4ccc(Cl)c(C(F)(F)F)c4)cc3)cc2-c2ccncc2)cc1Cl | -69.3% (active) |
| O=C(O)c1cc2ccccc2cc1Nc1ccccc1 | 69.4% |
| COc1ccc(Cn2cc3c(c2-c2cc(OC)c(OC)c(OC)c2)CCc2c(CO)noc2-3)cc1 | 5.04% (active) |
| COc1cc(C(=O)N2CCN(C(=O)c3cc(OC)c(OCc4ccccc4)cc3N)CC2)c(N)cc1OCc1ccccc1 | 71.4% |
| Nc1ccc(S(=O)(=O)Nc2ccnn2-c2ccccc2)cc1 | 105% |
| COc1ccc(-c2nnc(SCC(=O)Nc3ccc(C(=O)/C=C/c4ccccc4)cc3)o2)cc1OC | 87.1% |
| CCC(N)(C(=O)O)c1ccc(F)cc1 (stereo unspecified) | 99.9% |
| COc1ccc(-c2c(C#N)cnc(N)c2-c2nc3cc(C)c(C)cc3[nH]2)cc1 | 32.2% |
| CC(C)(C)NCC(O)COc1c(Br)c(Br)c(Br)c2c1OC(C)(C)C2 (stereo unspecified) | -97% (active) |
| O=C1/C(=C/c2cccc3cnccc23)Cc2cc(F)ccc21 | 89.9% |
| COC(OC)C1(c2ccccc2)NC(=O)NC1=O (stereo unspecified) | 115% |
| c1cncc(-c2nc3ccccc3[nH]2)c1 | 90.8% |

The compounds below were run on UACC-62 melanoma in the same assay as above. Conditions: 10 µM unless noted.

| SMILES | growth |
| --- | --- |
| COC(=O)c1oc2c(C(=O)/C=C/c3ccc(OC)cc3)c(OCCN3CCOCC3)ccc2c1C | -0.039% (active) |
| CN(C)c1ccc(/C=N/n2c(-c3cc(F)c(Cl)cc3Cl)nn(CN3CCOCC3)c2=S)cc1 | 94.8% |
| CS(=O)(=O)OCC(COS(C)(=O)=O)C(c1ccccc1)c1ccccc1 | 90.3% |
| Nc1ncnc2c1c(C(F)(F)F)cn2[C@@H]1O[C@H](CO)[C@@H](O)[C@H]1O | -38.6% (active) |
| Cc1nccc2c3ccc(OCc4cn(Cc5ccc(Br)cc5)nn4)cc3n(CCCc3ccccc3)c12 | 82.1% |
| [2H]c1nc(Nc2ncc(F)c(-c3cc(F)c4nc(C)n(C(C)C)c4c3)n2)c([2H])c([2H])c1CN1CCN(CC)CC1 | 62.5% |
| COc1cc(/C=C2/Oc3cc4occc4c(OC)c3C2=O)ccc1OCC(=O)Nc1ccncc1 | 93.5% |
| COc1ccc2c(c1)OC(N)=C(C#N)C2c1ccc(F)cc1 (stereo unspecified) | 29.7% |
| CCCCCCCCCCCCCCCCNc1ccccc1 | 98.8% |
| O=C(Nc1ccc(-n2ccc3c(NC(=O)c4ccccc4)ncnc32)cc1)c1cccc(C(F)(F)F)c1 | 25.4% |
| COc1ccc(/C(Cl)=N/N=C(\Cl)c2cc(OC)c(OC)c(OC)c2)cc1OC(C)=O | 93.9% |
| O=C1C(Cl)=C(Nc2ccccc2)C(=O)C(Cl)=C1Nc1ccccc1 | 111% |
| O=C(Nc1ccc(-n2cc(-c3ccncc3)c(-c3ccc(O)c(Cl)c3)n2)cc1)c1cc(C(F)(F)F)cc(C(F)(F)F)c1 | 71.2% |
| CCn1c(C)nc([N+](=O)[O-])c1Sc1nc(N)nc2nc[nH]c12 | 1.74% (active) |
| Cc1cn(C2CC(N=[N+]=[N-])C(COP(=O)(O)OP(=O)(O)OP(=O)(O)O)O2)c(=O)[nH]c1=O (stereo unspecified) | 112% |
| COc1cc(/C=C\c2cc(/C=C\c3ccc(O)c(OC)c3)n(C(=O)CNc3ccccc3OC)n2)ccc1O | 79.1% |
| COc1ccc(Cl)cc1NC(=O)c1cc2c([nH]1)-c1nc(NC(=O)C(C)C)sc1CC2 | 91.7% |
| O=C(/C=C/c1ccco1)c1cccc(Nc2nc(Nc3ccccc3)nc(Nc3ccccc3)n2)c1 | 80.3% |
| O=C(Nc1ccc(-n2ccc3c(NC(=O)c4ccccc4)ncnc32)cc1)Nc1ccc(Cl)c(C(F)(F)F)c1 | 29.7% |

| SMILES | growth |
| --- | --- |
| CN(C)CCCOc1c(Br)cc(/C=C/C(=O)N(C)CCc2cc(Br)c(OCCCN(C)C)c(Br)c2)cc1Br | -26.5% (active) |
| C=C(C)[C@@H]1C/C=C(\COC(=O)[C@H](OC(C)=O)C(NC(=O)c2ccccc2)c2ccccc2)CC[C@H]2O[C@]2(C)CC/C=C(\C)CC1 (stereo partly specified) | 62.3% [5 µM] |
| COc1ccc(Cl)cc1NC(=O)c1cc2c([nH]1)-c1nc(NC(=O)C(C)(C)C)sc1CC2 | 81.2% |
| CC1CCC(C(C)C)C(NN)C1 (stereo unspecified) | 96.7% |
| Cl[C@@H]1CCO[C@H](c2cc3ccccc3c3ccccc23)C1 | 85.2% |
| C[C@]12CC[C@@H]3c4ccc(O)c(N)c4CC[C@H]3[C@@H]1CC[C@@H]2O | 97.1% |
| COc1ccc(/C=C/C(=O)c2ccc(-n3cc(CN4CCN(c5cc6c(cc5F)c(=O)c(C(=O)O)cn6C5CC5)CC4)nn3)cc2)cc1OC | 54.1% |
| COc1ccc(-c2nn(-c3ccc(NC(=O)c4ccc(Cl)c(C(F)(F)F)c4)cc3)cc2-c2ccncc2)cc1Cl | -14.6% (active) |
| O=C(O)c1cc2ccccc2cc1Nc1ccccc1 | 103% |
| COc1ccc(Cn2cc3c(c2-c2cc(OC)c(OC)c(OC)c2)CCc2c(CO)noc2-3)cc1 | 12.7% |
| COc1cc(C(=O)N2CCN(C(=O)c3cc(OC)c(OCc4ccccc4)cc3N)CC2)c(N)cc1OCc1ccccc1 | 114% |
| Nc1ccc(S(=O)(=O)Nc2ccnn2-c2ccccc2)cc1 | 107% |
| COc1ccc(-c2nnc(SCC(=O)Nc3ccc(C(=O)/C=C/c4ccccc4)cc3)o2)cc1OC | 92.4% |
| CCC(N)(C(=O)O)c1ccc(F)cc1 (stereo unspecified) | 112% |
| COc1ccc(-c2c(C#N)cnc(N)c2-c2nc3cc(C)c(C)cc3[nH]2)cc1 | 56.1% |
| CC(C)(C)NCC(O)COc1c(Br)c(Br)c(Br)c2c1OC(C)(C)C2 (stereo unspecified) | -79.8% (active) |
| O=C1/C(=C/c2cccc3cnccc23)Cc2cc(F)ccc21 | 86.3% |
| COC(OC)C1(c2ccccc2)NC(=O)NC1=O (stereo unspecified) | 106% |
| c1cncc(-c2nc3ccccc3[nH]2)c1 | 85.5% |
